# Dicer processing = inhibitors of human Dicer processing of pre-microRNA | Q9UPY3 | cat-ELCCA pre-miR-21 Dicer processing, chemiluminescence; active compounds read high | z-score at 25 µM | actives 6% (n = 47,000) | AID 1347074; in the data active = z-score above about 3, passing the limit was not always enough;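 note: plate controls were vehicle for no effect and no enzyme for full effect; higher signal means more uncleaved substrate so more Dicer inhibition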
# An asterisk follows results filed as active. The sample as a whole holds a higher share of hits than the screen did.
SMILES,Dicer processing
COc1ccc(-c2cc(=O)c3cc(OC(=O)c4cccnc4)ccc3o2)cc1,15
COc1ccc(N2C(=O)CSC2c2ccc(Br)cc2)cc1 (centres undefined),1.3
Cc1ccc(C)c(S(=O)(=O)Nc2ccc3oc(C)c(C(=O)O)c3c2)c1,-0.8
O=C(Nc1ccccc1)c1nc(-c2ccccc2)n(-c2ccccc2)n1,0.27
CC(C)NC(=O)Cn1cc(C(=O)C(C)(C)C)c2ccccc21,0.8
Cc1ccc2nc(/C=C/c3ccco3)oc(=O)c2c1,11*
COC(=O)C1C(=O)CC(C)(O)C(C(=O)OC)C1c1ccc(O)c(OC)c1 (centres undefined),-0.63
O=C(c1cnn2c(C(F)F)cc(-c3ccccc3)nc12)N1CCCc2ccccc21,-1.5
CN(C1CCCCC1)S(C)(=O)=O,0.2
NC(=O)C1CCN(C(=O)Nc2cc3ccccc3s2)CC1,-3.1
O=C1CCC(c2ccc(Cl)cc2)=NN1,-2.6
Cc1cc(Cl)ccc1N=C(C#N)C1=C(O)c2ccccc2C1=O,4.8*
Cc1nc(-c2ccc(S(=O)(=O)Oc3ccc(Cl)cc3)s2)cs1,-0.88
O=C(c1cccs1)N1CCc2ccccc2C1,3.7*
COc1ccc(Nc2nc(-c3ccccn3)cs2)c(OC)c1,5.3*
CSc1sc(C(=O)Nc2cccc(C(F)(F)F)c2)cc1C#N,0.02
CCc1[nH]nc2c1C(c1ccccc1)C(C#N)=C(N)O2 (centres undefined),-2.8
COc1ccc(/C=N/NC(=O)Cn2nc(-c3ccccc3)c(-c3ccccc3)nc2=O)cc1,-1.8
CC1=CC(C)(C)N(S(=O)(=O)c2ccc(F)cc2)c2ccc(C)cc21,-0.75
CCOCCOC(=O)C1=C(C)NC2=C(C(=O)CC(c3cccs3)C2)C1c1ccc(Cl)cc1 (centres undefined),1.9
COc1ccc(Oc2coc3cc(OC(=O)c4ccc(F)cc4)ccc3c2=O)cc1,0.4
Cc1ccc(NC(=O)c2cccnc2Sc2cccc(C(F)(F)F)c2)cc1,0.01
COCCCN1C(=O)c2cccc3c(N4CCOCC4)ccc(c23)C1=O,0.75
N[C@@H](CCCC(=O)O)C(=O)O,0.32
c1ccc(Nc2nc3c(s2)Cc2ccccc2-3)cc1,-1.4
SMILES,Dicer processing
COc1cc(C2Nc3cccc4cccc(c34)N2)ccc1OCc1ccccc1,2.9
O=C(Nc1ccc(Cl)cc1)Nc1nnc(C(F)(F)F)s1,-1
COc1cccc(Nc2cc(C)nc3ncnn23)c1,7.4
ClC1=C(COc2ccc(Cl)cc2Cl)CSc2ccc(Cl)cc21,1.7
COc1ccccc1NC(=O)Nc1sccc1-c1nc2ccccc2s1,7.1
CCn1c(-c2oc3nc(-c4ccccc4)cc(-c4ccco4)c3c2N)n[nH]c1=S,-1.4
O=C(O)CCSc1nnc(-c2ccc3ccccc3c2)o1,0.22
CCOc1ccc(OCC)c([N+](=O)[O-])c1N1CCOCC1,-0.29
COc1ccc2cc(CCC(C)=O)ccc2c1,7
CCOC(=O)c1ccc(OC(=O)c2cccnc2Oc2ccccc2)c(Cl)c1,-1
CSc1ccc(/C=N/NC(N)=O)s1,-0.35
COC(=O)CCCN1C(=O)c2cccc3cccc(c23)C1=O,3.6*
N#C/C(=C\Nc1ccc(Cl)cc1)S(=O)(=O)c1ccc(Cl)cc1,1.7
Cc1ccc(N2CC(O)=C(c3nc4ccccc4s3)C2=N)cc1,0.48
Cn1c(=O)c2c(nc(NC3CCCCC3)n2CC(O)COc2ccccc2)n(C)c1=O (centres undefined),-2.4
O=C1c2cc3ccccc3cc2C(=O)C1c1ccccc1,4*
CC(/C=C/c1cccnc1)=C\C(=O)O,0.83
Cc1ccc(Cn2c(NCc3cccnc3)nc3c2c(=O)n(C)c(=O)n3C)cc1,1.8
CCOC(=O)CC(=O)CSc1nc(N)c2c3c(sc2n1)CCC3,-0.06
Nc1c(Cl)cc(-c2noc(-c3cccs3)n2)cc1Cl,-1.8
CN(C)/C=C/C=C1\c2ccccc2-c2ccc([N+](=O)[O-])cc21,-1
Cc1cc(C)n2nc(C(C)(C)C)c(Br)c2n1,0.1
CSc1ssc(=Nc2ccc(C)c(Cl)c2)c1-c1ccccc1,-0.32
Cc1c(Cc2ccccc2Cl)c(NCCCn2ccnc2)n2c(nc3ccccc32)c1C#N,-0.6
CCCS(=O)(=O)c1c(C)c(C)n(Cc2ccccc2)c1N,3.3
SMILES,Dicer processing
CCOC(=O)C1CCN(c2ccccc2CN2CCN(Cc3ccccc3)CC2)CC1,-0.81
CN1CCN(C(c2ccccc2)c2ccc(Cl)cc2)CC1 (centres undefined),-0.11
CC1CCCCC1N1CN=C(Nc2nc3ccccc3s2)NC1 (centres undefined),3.8*
N#C/C(=C\N1CCc2ccccc21)S(=O)(=O)c1ccc(Cl)cc1,0.72
Cc1ccccc1CSc1nnc(CCN)o1,-0.12
Cc1ccc(C(=O)CSC#N)o1,-2.4
COc1ccc(C2c3c(oc4ccc(C)cc4c3=O)C(=O)N2CCCN(C)C)cc1 (centres undefined),-0.2
O=C(c1ccco1)N1CCN(Cc2ccc3c(c2)OCO3)CC1,6.2*
COc1ccc(Nc2n[nH]c(N)n2)cc1,5.6*
CCOC(=O)c1sc(SC)c2c1CC(c1ccccc1)CC2=O (centres undefined),3.7*
CCC(=O)NCc1ccc(Cl)cc1Cl,-1.3
c1ccc(-c2ccc(-c3ncc(-c4ccccc4)o3)cc2)cc1,0.52
CCOC(=O)C1=C(N)Oc2cc(O)ccc2C1c1ccc(F)cc1F (centres undefined),0.45
Cn1c(S(=O)(=O)Cc2ccc(Cl)cc2)nc2ccccc21,-0.41
CCOC(=O)c1c(NS(=O)(=O)c2ccc(OC)c(OC)c2)sc2c1CCC2,-1.3
FC(F)(F)c1ccc(-c2noc(-c3cnn(-c4ccccc4)c3C(F)(F)F)n2)cc1,-1.2
Cc1onc(-c2c(Cl)cccc2Cl)c1C(=O)NC(C)(C)C,-0.74
COc1ccccc1/C=C/c1nc2cc(Cl)ccc2c(=O)o1,0.09
O=C1CCC([N+](=O)[O-])C(c2ccc(OCc3ccccc3)cc2)N1 (centres undefined),0.66
O=c1cc(C(F)(F)F)[nH]c2c(Br)cccc12,1
COc1ccccc1C1CCN(c2ccc([N+](=O)[O-])c(OC)c2)CC1,3.4*
Cn1c(CNc2nc3ccccc3n2CCN2CCCCC2)nc2ccccc21,-0.42
Cc1ccc2c(N)c(C(=O)c3ccc(-c4ccccc4)cc3)sc2n1,3.2*
Cc1cc(OC(=O)c2sc3ccccc3c2Cl)c2cc(F)ccc2n1,-0.48
Cc1sc2c(c1C)C(=O)/C(=C\Nc1cccnc1)S(=O)(=O)N2C,-0.68
O=C1CC(c2ccccc2)CC2=C1C(c1cccc(O)c1)Nc1ccccc1N2 (centres undefined),0.93
CNC(=S)N/N=C(/N)c1ccccn1,4.3*
Cc1ccc(C2Nn3c(nnc3-c3ccccc3)SC2C(=O)N2CCCCC2C)cc1 (centres undefined),3*

# Screens: PubChem, Center for Chemical Genomics, University of Michigan
